12 compounds from PubChem BioAssay (NCATS) can be followed below.

“And” between values parts separate entries of the source, which are not always exact repeats. Equal entries are not always repeated. Results filed as inconclusive are left out. Unmarked numbers belong to inactive results. The source made the active and inactive calls. Calls come from the whole dose curve; as a rule, active = well fitted curve in the direction sought with a large enough effect; inconclusive = small, poorly fitted or top-dose-only effect, or another doubt; inactive = no such curve, though single readings can be large; an effect the other way counts as inactive or inconclusive.

The target in assay [1] is Cytochrome P450 3A7 (Homo sapiens) (UniProt P24462). Description: Cytochrome P450 family 3 subfamily A member 7 (CYP3A7) small molecule antagonists: luciferase biochemical qHTS assay (AID 1963596). Note: % is set by controls: 0 for no effect and ±100 for the full control effect; nearly all actives have a fitted effect of over 40% in size. The following applies: P450-Glo CYP3A7 enzyme luminescence, 1 h; series mostly up to 57.4 µM. Put shortly:
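In this luminescent screen, enzyme and proluciferin substrate meet test compound for 10 min before NADPH regeneration solution drives a 1 h room-temperature reaction; detection reagent halts turnover and luminescence is read 20 min later.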

The nature of assay [2]: Viability qHTS for spleen associated tyrosine kinase inhibitor (SYKi) drug resistant MV4-11 cells (AID 1963824). Note: nearly all actives have a fitted effect of over 35% in size. The following applies: SYKi-resistant MV4-11 viability, CellTiter-Glo, 72 h; series mostly up to 45 µM. Put shortly:
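SYK inhibitor-resistant MV4-11 AML cells, 500 per well, added to predispensed compounds and incubated 72 hr at 37 C, 5% CO2. Viability measured by CellTiter-Glo luminescence after 10 min at room temperature.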

Assay [3] is described as follows: Cellular viability qHTS for adrenocortical cancer (ACC) cell line SW-13 (AID 1963989).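 Note: cells grown in serum-free medium with ITS supplement; % is set by controls: 0 for no effect and ±100 for the full control effect; nearly all actives have a fitted effect of over 65% in size.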 The following applies: SW-13 ACC cells viability, CellTiter-Glo, 48 h; activity (max response): stronger effect = lower value. The essentials: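 SW-13 cells in ITS-supplemented serum-free DMEM were plated overnight, then exposed for 48 h at 37C to compound titrations (up to 46 uM final). Viability was read by CellTiter-Glo luminescence; four-parameter logistic fits gave IC50 and efficacy.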

Assay [4] is described as follows: Cellular viability qHTS for adrenocortical cancer (ACC) cell line NCI-H295R (AID 1963990).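 Note: 0% = DMSO only wells and -100% = full killing with cytotoxic reference compound; nearly all actives have a fitted effect of over 60% in size.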 The following applies: CellTiter-Glo ATP luminescence, 48 h; series mostly up to 46.1 µM. The essentials:
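Luminescent ATP read-out (CellTiter-Glo, 20 min RT) after 48 h drug exposure of NCI-H295R cells; a titration up to 46 uM final. Data normalized to doxorubicin (100% inhibition) and DMSO (0%); 4-parameter fit gives IC50, max response.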

A short description of assay [5]: Quantitative highthroughput screen to assess conditional lethalithy of NOMO1 cells grown in RPMI1640 with untreated serum (RPMI+s) (AID 1963876). Note: potency is the fitted concentration of half-maximal effect; nearly all actives have a fitted effect of over 35% in size. The following applies: NOMO1 AML cells in RPMI+serum, CellTiter-Glo viability, 48 h; series mostly up to 45.8 µM. Put shortly:
(§1)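 Each medium arm—HPLM with 10% dialyzed FBS, or RPMI1640 with 5 mM glucose and 10% untreated or dialyzed FBS—was screened against an 11-point, 3-fold compound titration for 48 h at 37 °C, with CellTiter-Glo luminescence as endpoint.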

Assay [6] can be described thus: Quantitative highthroughput screen to assess conditional lethalithy of NOMO1 cells grown in RPMI1640 with dialyzed fetal bovine serum (RPMI+ds) (AID 1963877). Note: potency is the fitted concentration of half-maximal effect; nearly all actives have a fitted effect of over 30% in size. The following applies: NOMO1 in RPMI+dialyzed FBS viability, ATP luminescence, 48 h; series mostly up to 45.8 µM. Put shortly:
as §1

Assay [7] is described as follows: Quantitative highthroughput screen to assess conditional lethalithy of NOMO1 cells grown in Human Plasma-Like Medium with dialyzed fetal bovine serum (HPLM+ds) (AID 1963878). Note: potency is the fitted concentration of half-maximal effect; nearly all actives have a fitted effect of over 35% in size. The following applies: NOMO1 AML cells in HPLM+ds, CellTiter-Glo viability, 48 h; series mostly up to 45.8 µM. Put shortly:
as §1

Assay [8] is described as follows: Quantitative highthroughput screen to assess conditional lethalithy of P12 Ichikawa cells grown in Human Plasma-Like Medium with dialyzed fetal bovine serum (HPLM+ds) (AID 1963879). Note: potency is the fitted concentration of half-maximal effect; nearly all actives have a fitted effect of over 35% in size. Conditions: ATP luminescence, 48 h; Potency: viability; series mostly up to 45.8 µM. Put shortly: as §1
The nature of assay [9]: Quantitative highthroughput screen to assess conditional lethalithy of P12 Ichikawa cells grown in RPMI1640 with dialyzed fetal bovine serum (RPMI+ds) (AID 1963880). Conditions: ATP luminescence, 48 h; Potency: P12-Ichikawa viability; series mostly up to 45.8 µM. Put shortly:
as §1

Assay [10] in a line: Quantitative highthroughput screen to assess conditional lethalithy of P12 Ichikawa cells grown in RPMI1640 with untreated serum (RPMI+s) (AID 1963881). The following applies: ATP luminescence, 48 h; Potency: viability; series mostly up to 45.8 µM. Put shortly: as §1
The nature of assay [11]: Quantitative highthroughput screen to assess conditional lethalithy of SEM cells grown in Human Plasma-Like Medium with dialyzed fetal bovine serum (HPLM+ds) (AID 1963882). Conditions: SEM B-ALL cells in HPLM+ds, CellTiter-Glo viability, 48 h; series mostly up to 45.8 µM. The essentials:
as §1

Assay [12] can be described thus: Quantitative highthroughput screen to assess conditional lethalithy of SEM cells grown in RPMI1640 with unreated serum (RPMI+s) (AID 1963883). The following applies: SEM B-ALL cells, CellTiter-Glo viability, 48 h; series mostly up to 45.8 µM. Put shortly: as §1
Assay [13] can be described thus: Quantitative highthroughput screen to assess conditional lethalithy of SEM cells grown in RPMI1640 with dialyzed fetal bovine serum (RPMI+ds) (AID 1963884). The following applies: SEM B-ALL cells, RPMI+dialyzed FBS, CellTiter-Glo viability, 48 h; series mostly up to 45.8 µM. Put shortly: as §1

Chain of Cytochrome P450 3A7 (Homo sapiens) (P24462 whole entry, looked up): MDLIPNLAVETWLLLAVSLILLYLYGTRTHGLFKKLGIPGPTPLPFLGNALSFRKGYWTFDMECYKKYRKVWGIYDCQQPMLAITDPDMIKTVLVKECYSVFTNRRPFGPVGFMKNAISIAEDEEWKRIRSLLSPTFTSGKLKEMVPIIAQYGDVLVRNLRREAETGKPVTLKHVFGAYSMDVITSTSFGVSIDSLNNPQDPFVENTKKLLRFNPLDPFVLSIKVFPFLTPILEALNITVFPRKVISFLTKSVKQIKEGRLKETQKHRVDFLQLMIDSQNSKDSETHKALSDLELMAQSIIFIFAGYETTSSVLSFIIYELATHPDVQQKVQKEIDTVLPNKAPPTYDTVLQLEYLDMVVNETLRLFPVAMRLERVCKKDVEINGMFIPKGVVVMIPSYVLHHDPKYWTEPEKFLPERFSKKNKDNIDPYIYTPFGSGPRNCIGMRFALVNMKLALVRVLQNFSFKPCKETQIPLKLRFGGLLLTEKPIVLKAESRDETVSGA

Take `NS(=O)(=O)c1ccc(Cl)c(S(N)(=O)=O)c1`: the Potency result in [1], in [2] and in assay [4] was “inactive” throughout. The activity (max response) in assay [3] is -3.32%.
On to `O=C(O)c1ccc(OCCN2CCCCC2)cc1`, for which the Potency entry in assay [1], in assay [2] and in [4] was “inactive” throughout. Besides, in [3], the activity (max response) was 10.8%.
For the compound `CC[C@@H](CO)NCCN[C@@H](CC)CO`, the Potency result in [1], in [2] and in [4] was “inactive” throughout. Also, in assay [3], the activity (max response) is 14%.
For `NS(=O)(=O)Cc1noc2ccccc12`, the Potency result in [1], in [2] and in [4] was “inactive” throughout. Further, in assay [3], the activity (max response) is 1.85%.
With `Cc1ncc([N+](=O)[O-])n1C`, the Potency result in assay [1], in assay [2] and in assay [4] was “inactive” each time. Also, the activity (max response) in assay [3] is 9.67%.
As to `CNC(=O)c1c(I)c(NC(=O)CCCCC(=O)Nc2c(I)c(C(=O)O)c(I)c(C(=O)NC)c2I)c(I)c(C(=O)O)c1I`, the Potency entry in [1], in assay [2] and in [4] was “inactive” each time. Besides, the activity (max response) in assay [3] is -7.54%.
Turning to `O=C(O)Cc1cccc2ccccc12`, the Potency result in assay [1], in [2] and in assay [4] was “inactive” in each case. Also, the activity (max response) in assay [3] was 3.96% and 12.8%.
As to `O=C1NC(c2ccccc2)(c2ccccc2)C(=O)N1COP(=O)(O)O`, the Potency result in assay [1], in [2] and in [4] was “inactive” throughout. Also, the activity (max response) in assay [3] was 10.4%.
On to `CC1=NS(=O)(=O)c2cc(Cl)ccc2N1`, for which the Potency result in assay [1], in assay [2] and in assay [4] was “inactive” in each case.
As to `C=C(C)C(=O)OCC(O)CO` (configuration not stated), the Potency entry in assay [1], in assay [2] and in assay [4] was “inactive” each time. For the same compound, the activity (max response) in assay [3] is -4.84%.
As for `C[N+](C)(C)CCCCCCCCCC[N+](C)(C)C`, the Potency result in assay [1], in [2] and in assay [4] was “inactive” each time.
On to `CCCCc1nc2cc(C=CC(=O)NO)ccc2n1CCN(CC)CC`, for which the Potency entry in assay [1] was “inactive”. Moreover, the Potency is 4180 nM (active) in assay [5]; 6620 nM (active) in [6]; 4690 nM (active) in assay [7]; 2640 nM (active) in assay [8]; 2960 nM (active) in assay [9]; 2960 nM (active) in [10]. The figures for the Potency in assay [11], in assay [12] and in assay [13] were 1870 nM (active), 2090 nM (active) and 2090 nM (active), respectively.
